Assay results as given in PubChem BioAssay AID1159580 (chemical genetic matrix, 2015).
“And” between values parts separate entries of the source, which are not always exact repeats. Equal values may be shown once. Out of some 5,500 compounds screened, about 2,000 (36%) were called active. Roughly 18% stayed inconclusive and do not appear here. Cut-off read from the data, not from the text of the source: active = normalized growth mostly below about 0.91 (no sharp cut-off); inconclusive = no clear call, values can overlap the other calls; inactive = mostly above about 0.92. The list shows a part of the results.

Assay: chemical genetic growth profiling, strain panel (AID 1159580);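 note: tested at 20 µM; growth read once vehicle control cultures reached saturation at 30 °C; 1 = growth at the plate median or of vehicle wells; lower values mean less growth of the strain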
Details: S. cerevisiae deletion strains, growth OD

CC[C@@]1(O)C(=O)OCc2c1cc1n(c2=O)Cc2cc3ccccc3nc2-1
normalized growth (locus YAL013W, strain DEP1, stronger effect = lower value): 0.829 (active) | normalized growth (locus YAL021C, strain ccr4, stronger effect = lower value): 0.327 (active) | normalized growth (locus YAL026C, strain drs2, stronger effect = lower value): 0.626 (active) | normalized growth (locus YAL030W, strain snc1, stronger effect = lower value): 0.813 (active) | normalized growth (locus YBL061C, strain skt5, stronger effect = lower value): 0.859 (active) | normalized growth (locus YBR009C, strain hhf1, stronger effect = lower value): 0.681 (active) | normalized growth (locus YBR021W, strain FUR4, stronger effect = lower value): 0.889 (inactive) | normalized growth (locus YBR023C, strain chs3, stronger effect = lower value): 0.803 (active) | normalized growth (locus YBR171W, strain sec66, stronger effect = lower value): 0.949 (inactive) | normalized growth (locus YBR229C, strain ROT2, stronger effect = lower value): 0.982 (inactive) | normalized growth (locus YBR231C, strain swc5, stronger effect = lower value): 0.696 (active) | normalized growth (locus YBR279W, strain paf1, stronger effect = lower value): 0.98 (inactive) | normalized growth (locus YCL011C, strain gbp2, stronger effect = lower value): 0.577 (active) | normalized growth (locus YCL016C, strain dcc1, stronger effect = lower value): 0.134 (active) | normalized growth (locus YCL029C, strain bik1, stronger effect = lower value): 0.884 (active) | normalized growth (locus YCL061C, strain MRC1, stronger effect = lower value): 0.821 (active) | normalized growth (locus YCL069W, strain vba3, stronger effect = lower value): 0.788 (active) | normalized growth (locus YCR088W, strain abp1, stronger effect = lower value): 0.747 (active) | normalized growth (locus YDL005C, strain med2, stronger effect = lower value): 0.882 (active) | normalized growth (locus YDL035C, strain GPR1, stronger effect = lower value): 0.843 (active) | normalized growth (locus YDL040C, strain nat1, stronger effect = lower value): 0.952 (inactive) | normalized growth (locus YDL074C, strain BRE1, stronger effect = lower value): 0.613 (active) | normalized growth (locus YDL101C, strain DUN1, stronger effect = lower value): 0.654 (active) | normalized growth (locus YDL134C, strain PPH21, stronger effect = lower value): 0.81 (active) | normalized growth (locus YDL185W, strain tfp1, stronger effect = lower value): 0.782 (active) | normalized growth (locus YDL192W, strain arf1, stronger effect = lower value): 0.838 (active) | normalized growth (locus YDR001C, strain nth1, stronger effect = lower value): 0.882 (active) | normalized growth (locus YDR069C, strain doa4, stronger effect = lower value): 0.767 (active) | normalized growth (locus YDR101C, strain arx1, stronger effect = lower value): 0.897 (active) | normalized growth (locus YDR137W, strain rgp1, stronger effect = lower value): 0.74 (active) | normalized growth (locus YDR150W, strain NUM1, stronger effect = lower value): 0.998 (inactive) | normalized growth (locus YDR159W, strain sac3, stronger effect = lower value): 0.821 (active) | normalized growth (locus YDR162C, strain NBP2, stronger effect = lower value): 0.688 (active) | normalized growth (locus YDR195W, strain ref2): 0.538 (active) | normalized growth (locus YDR297W, strain sur2, stronger effect = lower value): 0.884 (active) | normalized growth (locus YDR318W, strain mcm21, stronger effect = lower value): 0.796 (active) | normalized growth (locus YDR334W, strain swr1, stronger effect = lower value): 0.786 (active) | normalized growth (locus YDR335W, strain msn5, stronger effect = lower value): 0.841 (active) | normalized growth (locus YDR388W, stronger effect = lower value): 0.793 (active) | normalized growth (locus YDR392W, strain spt3, stronger effect = lower value): 0.284 (active) | normalized growth (locus YDR502C, strain sam2, stronger effect = lower value): 0.803 (active) | normalized growth (locus YEL003W, strain gim4, stronger effect = lower value): 0.834 (active) | normalized growth (locus YEL037C, strain rad23, stronger effect = lower value): 0.851 (active) | normalized growth (locus YEL061C, strain CIN8 (second series), stronger effect = lower value): 0.848 (active) | normalized growth (locus YEL061C, strain CIN8, stronger effect = lower value): 0.947 (inactive) | normalized growth (locus YER015W, strain faa2, stronger effect = lower value): 0.784 (active) | normalized growth (locus YER016W, strain bim1, stronger effect = lower value): 0.754 (active) | normalized growth (locus YER110C, stronger effect = lower value): 0.944 (inactive) | normalized growth (locus YER111C, strain swi4, stronger effect = lower value): 0.97 (inactive) | normalized growth (locus YER155C, strain BEM2 (second series), stronger effect = lower value): 0.887 (inactive) | normalized growth (locus YER155C, strain BEM2, stronger effect = lower value): 0.837 (active) | normalized growth (locus YER167W, strain BCK2, stronger effect = lower value): 0.82 (active) | normalized growth (locus YFR010W, strain ubp6, stronger effect = lower value): 0.617 (active) | normalized growth (locus YGL078C, strain dbp3, stronger effect = lower value): 0.883 (active) | normalized growth (locus YGL086W, strain mad1, stronger effect = lower value): 0.847 (active) | normalized growth (locus YGL167C, strain pmr1, stronger effect = lower value): 0.95 (inactive) | normalized growth (locus YGL173C, strain kem1, stronger effect = lower value): 0.882 (active) | normalized growth (locus YGL227W, strain vid30, stronger effect = lower value): 0.894 (active) | normalized growth (locus YGL240W, strain doc1, stronger effect = lower value): 0.565 (active) | normalized growth (locus YGL248W, strain PDE1, stronger effect = lower value): 0.879 (active) | normalized growth (locus YGL253W, strain hxk2, stronger effect = lower value): 0.885 (active) | normalized growth (locus YGR135W, strain pre9, stronger effect = lower value): 0.878 (active) | normalized growth (locus YGR229C, strain SMI1, stronger effect = lower value): 0.384 (active) | normalized growth (locus YGR252W, strain gcn5, stronger effect = lower value): 0.655 (active) | normalized growth (locus YHR013C, strain ard1, stronger effect = lower value): 0.868 (inactive) | normalized growth (locus YHR027C, strain rpn1, stronger effect = lower value): 0.933 (inactive) | normalized growth (locus YHR030C, strain SLT2, stronger effect = lower value): 0.94 (inactive) and 0.843 (active) | normalized growth (locus YHR079C, strain IRE1 (second series), stronger effect = lower value): 0.801 (active) | normalized growth (locus YHR079C, strain IRE1, stronger effect = lower value): 0.791 (active) | normalized growth (locus YHR094C, strain hxt1, stronger effect = lower value): 0.941 (inactive) | normalized growth (locus YHR129C, strain ARP1, stronger effect = lower value): 0.801 (active) | normalized growth (locus YHR142W, strain chs7, stronger effect = lower value): 0.772 (active) | normalized growth (locus YHR200W, strain rpn10, stronger effect = lower value): 0.711 (active) | normalized growth (locus YIL066C, strain RNR3, stronger effect = lower value): 0.921 (inactive) | normalized growth (locus YIL073C, strain SPO22, stronger effect = lower value): 0.598 (active) | normalized growth (locus YIL125W, strain kgd1, stronger effect = lower value): 0.774 (active) | normalized growth (locus YIR030C, strain dcg1, stronger effect = lower value): 0.826 (active) | normalized growth (locus YJL092W, strain hpr5, stronger effect = lower value): 0.22 (active) | normalized growth (locus YJL095W, strain BCK1 (second series), stronger effect = lower value): 0.855 (active) | normalized growth (locus YJL095W, strain BCK1, stronger effect = lower value): 0.751 (active) and 0.84 (active) | normalized growth (locus YJL115W, strain asf1, stronger effect = lower value): 0.132 (active) | normalized growth (locus YJL129C, strain trk1, stronger effect = lower value): 0.537 (active) | normalized growth (locus YJL134W, strain LCB3, stronger effect = lower value): 0.997 (inactive) | normalized growth (locus YJL154C, strain vps35, stronger effect = lower value): 0.811 (active) | normalized growth (locus YJL164C, strain tpk1, stronger effect = lower value): 0.634 (active) | normalized growth (locus YJL166W, strain qcr8, stronger effect = lower value): 0.748 (active) | normalized growth (locus YJL168C, strain set2, stronger effect = lower value): 0.961 (inactive) | normalized growth (locus YJL187C, strain SWE1 (second series), stronger effect = lower value): 0.848 (active) | normalized growth (locus YJL187C, strain SWE1, stronger effect = lower value): 0.876 (active) | normalized growth (locus YJR043C, strain POL32, stronger effect = lower value): 0.561 (active)
